Screening results as filed in PubChem.
HT1080 IDH1KD tx: qHTS for induction of synthetic lethality in tumor cells producing 2HG: qHTS for the HT-1080-IDH1KD cell line | HT-1080 IDH1 knockdown viability, ATP luminescence, 48 h | Potency, µM (top dose mostly 46.1 µM), without a hit: top-dose activity, negative = toxicity, hits mostly cytotoxic | actives 2% (n = 360,000);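 further: potency means the concentration at half of the fitted maximal effect; 0% = DMSO wells and -100% = cell-free medium wells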
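Viability of IDH1-knockdown HT-1080 fibrosarcoma cells was assessed by CellTiter-Glo after 48 h at 37 °C with titrated compound; concentration-effect curves were classified by fit quality and response size.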
ALOX12 inh: Primary qHTS assay for inhibitors of human arachidonate 12S-lipoxygenase (ALOX12): Round 2; Potency, µM (series often up to 108 µM), for the others: at the highest dose activity change, negative = inhibition, actives largely listed as inhibitors; Polyunsaturated fatty acid lipoxygenase ALOX12 (Homo sapiens), P18054; AID 1671190, 2021; actives 1.1% (n = 580,000); purified 12hLO, xylenol orange hydroperoxide absorbance; further: potency means the concentration at half of the fitted maximal effect
Target sequence (P18054 whole entry, looked up): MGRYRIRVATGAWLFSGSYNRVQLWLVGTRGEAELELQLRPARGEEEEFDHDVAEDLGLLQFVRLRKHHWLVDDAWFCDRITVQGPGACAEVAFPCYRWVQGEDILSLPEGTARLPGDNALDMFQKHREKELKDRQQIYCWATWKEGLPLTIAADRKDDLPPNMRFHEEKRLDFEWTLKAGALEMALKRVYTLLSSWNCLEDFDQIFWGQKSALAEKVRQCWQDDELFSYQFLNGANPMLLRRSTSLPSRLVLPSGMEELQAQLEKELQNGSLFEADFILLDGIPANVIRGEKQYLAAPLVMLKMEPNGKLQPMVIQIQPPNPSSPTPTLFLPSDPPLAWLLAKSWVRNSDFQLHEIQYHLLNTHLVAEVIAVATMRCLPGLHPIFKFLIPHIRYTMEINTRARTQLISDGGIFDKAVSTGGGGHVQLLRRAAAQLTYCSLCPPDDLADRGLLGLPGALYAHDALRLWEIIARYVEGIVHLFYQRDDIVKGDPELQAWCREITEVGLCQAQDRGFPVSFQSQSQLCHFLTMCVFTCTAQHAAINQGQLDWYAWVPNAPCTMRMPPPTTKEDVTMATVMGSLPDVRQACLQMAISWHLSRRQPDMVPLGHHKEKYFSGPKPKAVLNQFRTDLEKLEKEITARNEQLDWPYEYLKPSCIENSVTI
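Purified human 12hLO at 150 nM in 25 mM Hepes, 0.01% Triton X-100, pH 7.0, preincubated 15 min at room temperature with compound. Reaction started with 40 uM arachidonic acid, 30 min at room temperature. Hydroperoxide measured by Fe-xylenol orange, 573/405 nm absorbance ratio.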
HT1080NT lethal: qHTS for induction of synthetic lethality in tumor cells producing 2HG: qHTS for the HT-1080-NT fibrosarcoma cell line. actives 1.6% (n = 360,000). AID 686970, 2013. Potency, µM (highest dose often 46.1 µM), without a hit: top-dose activity, negative = less viability, hits mostly cytotoxic. HT-1080-NT fibrosarcoma viability, CellTiter-Glo ATP luminescence, 48 h;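 further: NT is the 2HG producing partner of a matched IDH1 knockdown line; potency means the concentration at half of the fitted maximal effect; 0% = DMSO-treated cells and -100% = media-only wells without cells; nearly all actives have a fitted effect of over 55% in size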
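Viability of the 2HG-overproducing fibrosarcoma line after 48 hours of compound exposure at 37 degrees C was determined by luminescence with CellTiter-Glo, and concentration-effect curves were then fitted and categorized.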
IL1B secr inh: qHTS for Inhibitors of Inflammasome Signaling: IL-1-beta AlphaLISA Primary Screen | THP-1 LPS/ATP IL-1B secretion, AlphaLISA, 16 h; active compounds read low | activity change, % at 57.5 µM | actives 4.7% (n = 360,000) | AID 743279, 2014; in the data active means activity change below about -50%; inconclusive means mostly about -30% to -49%
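THP-1 cells pretreated 1 hr with compounds (up to 57.5 uM final), then stimulated with LPS (250 ng/mL final) plus ATP (1.25 mM final); secreted IL-1B measured by AlphaLISA after 16 hr, decreased signal indicating inhibition.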
TDP1 cell noCPT: qHTS for Inhibitors of human tyrosyl-DNA phosphodiesterase 1 (TDP1): qHTS in cells in absence of CPT. DT40 Tdp1-/- hTDP1 cells, no CPT, ATP luminescence, 48 h. Potency, µM (series often up to 46.2 µM), for inactives: top-dose activity change, negative = growth inhibition, usual class: inhibitors. actives 15% (n = 420,000). AID 686978, 2013; further: potency means the concentration at half of the fitted maximal effect; nearly all actives have a fitted effect of over 55% in size
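Luminescent ATP content (CellTiter-Glo) served as the growth readout. Knockout chicken DT40 cells expressing human TDP1 were exposed to compounds without camptothecin for a minimum 48 hr at 37 °C.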
TDP1 cell CPT: qHTS for Inhibitors of human tyrosyl-DNA phosphodiesterase 1 (TDP1): qHTS in cells in presence of CPT. actives 12% (n = 420,000). AID 686979, 2013. Potency, µM (series often up to 46.2 µM), for inactives: at the highest dose activity change, negative = growth inhibition, most hits filed as inhibitors. chicken DT40 Tdp1-/-;hTDP1 cells + 20 nM CPT, ATP luminescence, 48 h; further: potency means the concentration at half of the fitted maximal effect; nearly all actives have a fitted effect of over 55% in size
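Cell growth measured by CellTiter-Glo luminescence after a minimum 48 h, 37 C compound exposure with 20 nM CPT in Tdp1-knockout DT40 cells stably expressing hTDP1, seeded 400/well; qHTS titration format.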
The depositor's hits bear a star; ? = inconclusive; · = no result given; [ ] = another dose, or the depositor's remark. This excerpt belongs to a sample that is enriched for hits. Unless noted, the call rests on the fitted dose curve; in most records, active means well fitted curve in the direction sought with a large enough effect; inconclusive means small, poorly fitted or top-dose-only effect, or another doubt; inactive means no such curve, though single readings can be large; an effect the other way counts as inactive or inconclusive. Unless noted, on the % scale 0 is the no-effect control and ±100 the full control effect.

SMILES	HT1080 IDH1KD tx	ALOX12 inh	HT1080NT lethal	IL1B secr inh	TDP1 cell noCPT	TDP1 cell CPT
Cc1ccc(C)c(N(C(=O)CNC(=O)c2ccco2)C(C(=O)NCC2CCCO2)c2ccccc2)c1 (stereo unspecified)	-5%	14%	-2%	-11	-20%	?
N#Cc1ccc(CCC(=O)O)cc1	·	28µM*	·	·	·	·
O=C(CSc1nnc(CNc2ccccc2)o1)N1CCc2ccccc21	-11%	0%	-3%	6	-14%	-4%
CCS(=O)(=O)N1CCC(C(=O)NCCC(C)C)CC1	·	-13%	·	·	0%	-1%
COc1cccc(-c2cc(C(=O)N/N=C/c3ccco3)c3ccccc3n2)c1	0%	-23%	-13%	-24	0.92µM*	?
O=C(NCc1ccccc1Cl)C1CCCN(c2ncnc3onc(-c4ccc(F)cc4)c23)C1 (stereo unspecified)	·	5%	·	·	16µM*	?
CN1CCN(C(=O)c2cccc(COc3cc(Cl)ccc3Cl)c2)CC1	-7%	-2%	?	-14	22µM*	?
CC(C)CC(=O)Nc1ccc(S(=O)(=O)NCc2ccco2)cc1	0%	0%	-9%	56	?	-15%
CC(C)(C)n1nnnc1C1CC2(CCOCC2)C(=O)N1Cc1ccc(F)cc1F (stereo unspecified)	·	4%	·	·	·	·
NCC(O)COc1ccccc1 (stereo unspecified)	·	-27%	·	·	·	·
Cc1ccnc(NS(=O)(=O)c2cnc(Cl)c(Br)c2)c1	20%	-13%	17%	-92*	-17%	-24%
O=c1ccc2nc3ccccc3sc-2c1	?	?	?	-102*	1.5µM*	0.65µM*
CN(C(=O)COC(=O)c1ccccc1OCC(=O)Nc1ccc(Br)cc1)c1ccccc1	-13%	·	-20%	·	11µM*	?
CCc1cc(CC)n(-c2nc3c(c(=O)n(CC)c(=O)n3C)n2Cc2ccccc2F)n1	·	9%	·	·	·	·
COC1CCC12CCN(Cc1cccc(C#N)c1)CC2 (stereo unspecified)	·	21%	·	·	·	·
O=C(NC1CC1)C1COC2(CCN(C(=O)c3cccc([N+](=O)[O-])c3)CC2)N1C(=O)c1ccccc1 (stereo unspecified)	·	8%	·	·	·	·
C/C(=C/C(=O)C(F)(F)F)N1CCC(C(N)=O)CC1	·	-30%	·	·	·	·
CCN(CC)S(=O)(=O)c1ccc(-c2csc(N)n2)cc1	·	8%	·	·	·	·
CCOc1nc(Nc2ccc(OC)c(Cl)c2)nc(OCC)n1	-4%	0%[57.4 µM]	4%	-3	?	18µM*
CCn1nnc(-c2ccccc2NC(=O)c2cc(OC)c(OC)c(OC)c2)n1	6%	5%	-13%	8	15µM*	?
Nc1[nH]n(-c2ccccc2)c(=O)c1N=Nc1ccccc1	-9%	-6%	-18%	-30	-28%	?
CC(C)NC(=O)c1ccccc1C(=O)c1ccc(F)cc1	·	27%	·	·	·	·
Cc1ccccc1-c1nc(C(=O)NCC2CCCO2)cc2c1[nH]c1ccccc12 (stereo unspecified)	-4%	-8%	-19%	-51*	18µM*	12µM*
CCN(CC)CC[C@H]1CN(C(=O)c2ccc(F)cc2)CC[C@H]1CC(=O)O	·	-17%[176 µM]	·	·	·	·
CSc1ccc(/C=C(/C#N)C(=O)NC2CCCC2)cc1	·	8%	·	·	·	·
SMILES	HT1080 IDH1KD tx	ALOX12 inh	HT1080NT lethal	IL1B secr inh	TDP1 cell noCPT	TDP1 cell CPT
CSC(=S)NN=C(C)c1cccc(C)n1	?	-11%	-26%	?	0.018µM*	0.033µM*
CC1=C(C(=O)Nc2ccc(CC(=O)NCc3ccc(OC(C)C)cc3)cc2)SCCO1	?	-13%	?	62	0.18µM*	0.16µM*
Cc1cc(C2=NNC(=NCCc3ccccc3)SC2)c(C)n1-c1c(C)n(C)n(-c2ccccc2)c1=O	-11%	?	-8%	-3	-11%	-6%
COc1cc(-c2nnc(-c3ccc(S(=O)(=O)c4ccccc4)cc3)o2)cc(OC)c1OC	-2%	?	-1%	16	12µM*	12µM*
CCOc1ccccc1NC(=O)c1oc2ccccc2c1NC(=O)C1CCCO1 (stereo unspecified)	9%	-11%	16%	-1	9.2µM*	16µM*
O=C(O)CCn1cc(/C=C/C(=O)c2ccc(Cl)cc2)c(-c2ccc(Br)cc2)n1	?	?	-29%	-93*	23µM*	16µM*
CCN(CC)C(=O)[C@H]1CC(CC(=O)NCCC2=CCCCC2)C(=O)N2CCc3c([nH]c4ccc(OC)cc34)[C@]12C (stereo partly specified)	4%	-52%	7%	?	?	?
CCCn1c(=O)c2sccc2n2c(CCCC(=O)Nc3ccc(Oc4ccccc4)cc3)nnc12	·	?	·	·	15µM*	10µM*
CNC(=O)c1cc2c(s1)-c1ccccc1CC2	2%	0%	-17%	-2	-3%	13%
CC(=N\Nc1ccccc1)/C(=N/O)C(=O)Nc1ccccc1	4%	2%	0%	32	-4%	0%
CN(CCc1ccccc1)C(=O)c1ccc(NC(=O)Cc2ccc(NC(=O)C3CCN(C(=O)C4CCC4)CC3)cc2)cc1	-18%	-16%	-6%	?	10µM*	?
COc1ccc2[nH]c(C)c(CCNC(=O)c3cc4cc(Cl)ccc4oc3=O)c2c1	·	2%	·	·	·	·
CC(=O)c1ccc(N2CCN(C(=O)c3ccc(Cl)c(Cl)c3)CC2)c(F)c1	·	-9%	·	·	·	·
O=C(NCC(c1ccco1)N1CCCCC1)c1cccs1 (stereo unspecified)	1%	?	2%	17	-25%	-1%
CNS(=O)(=O)c1cc2c3c(cccc3c1)C(=O)NC2=O	-8%	-10%	-2%	-10	23µM*	18µM*
